This is an account of results in PubChem BioAssay (NCATS).

Molecules are shown by their SMILES. Inconclusive results are not listed. Activity calls are given as the source filed them. Unless noted, the call rests on the fitted dose curve; in most records, active means well fitted curve in the direction sought with a large enough effect; inconclusive means small, poorly fitted or top-dose-only effect, or another doubt; inactive means no such curve, though single readings can be large; an effect the other way counts as inactive or inconclusive.

Sequence of Pyruvate kinase PKM (Homo sapiens) (P14618 whole entry, looked up): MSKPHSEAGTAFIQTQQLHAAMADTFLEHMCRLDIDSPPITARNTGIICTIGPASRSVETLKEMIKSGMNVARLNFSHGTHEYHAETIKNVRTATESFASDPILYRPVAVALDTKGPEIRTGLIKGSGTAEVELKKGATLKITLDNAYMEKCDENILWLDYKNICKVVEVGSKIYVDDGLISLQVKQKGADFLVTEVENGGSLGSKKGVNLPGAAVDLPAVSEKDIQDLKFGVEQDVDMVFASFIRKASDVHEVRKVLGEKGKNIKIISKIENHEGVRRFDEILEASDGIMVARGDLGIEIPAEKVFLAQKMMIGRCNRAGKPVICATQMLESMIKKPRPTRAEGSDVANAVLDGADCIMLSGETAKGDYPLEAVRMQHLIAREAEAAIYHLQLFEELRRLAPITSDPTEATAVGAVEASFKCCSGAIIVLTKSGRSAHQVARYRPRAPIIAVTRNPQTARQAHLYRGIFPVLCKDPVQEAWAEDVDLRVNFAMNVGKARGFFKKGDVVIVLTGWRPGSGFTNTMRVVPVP

System in the first assay: not listed separately
Put plainly: MultiTox-Fluor Cytotoxicity Assay - LYMP1-001 - Dead Cells (AID 946).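 Further: 0% = DMSO and 100% = tetraoctylammonium bromide.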 As to conditions: LYMP1-001 lymphoblastoid cells, dead-cell protease fluorescence; series mostly up to 92.2 µM; cytotoxicity (dead cells): at the top concentration. Put shortly: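 In this qHTS, 15 uM tetraoctylammonium bromide defined 100% and DMSO defined basal activity. Lymphoblastoid cells (LYMP1-001, 2500 per well) received compound for 16 hr at 37 C before a fluorogenic dead-cell substrate readout at 485/520 nm.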
Turning to `COc1cc(Cc2cnc(N)nc2N)cc(OC)c1OC`, the “cytotoxicity (dead cells)” value was 9.51% (inactive).

As for `Nc1nc(N)c2nc(-c3ccccc3)c(N)nc2n1`, the “cytotoxicity (dead cells)” value was 2.14% (inactive).

On to `COc1ccc(CN(CCN(C)C)c2ccccn2)cc1`, for which the “cytotoxicity (dead cells)” value is 5.66% (inactive).

System in a further assay: not listed separately
Put plainly: MultiTox-Fluor Cytotoxicity Assay - LYMP1-001 - Live Cells (AID 947).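 Further: 0% = DMSO only and full inhibition = tetraoctylammonium bromide control.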 As to conditions: LYMP1-001 lymphoblastoid cells, live-cell protease fluorescence viability; series mostly up to 92.2 µM; activity change, negative = cytotoxicity: at the top concentration.
`COc1cc(Cc2cnc(N)nc2N)cc(OC)c1OC`: the “activity change, negative = cytotoxicity” value was -2.04% (inactive).

Take `Nc1nc(N)c2nc(-c3ccccc3)c(N)nc2n1`: the “activity change, negative = cytotoxicity” value was 6.71% (inactive).

`COc1ccc(CN(CCN(C)C)c2ccccn2)cc1`: the “activity change, negative = cytotoxicity” value was -16.2% (inactive).

System in a further assay: not listed separately
Put plainly: Cell Viability - LYMP1-002 - Assay at 16 hr (AID 948).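 Further: 0% = DMSO alone and full effect = 92 µM tetraoctylammonium bromide.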 As to conditions: LYMP1-002 lymphoblastoid cell viability; series mostly up to 92.2 µM; activity change, negative = cytotoxicity: at the top concentration. The procedure, abridged: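 Human lymphoblastoid cells (LYMP1-002), 2500/well, were preincubated 5 hr at 37 C, then exposed to compounds for 16 hr at 37 C in complete medium. Cellular ATP was read by CellTiter-Glo luminescence after 30 min at room temperature; AC50 from Hill fits.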
As to `COc1cc(Cc2cnc(N)nc2N)cc(OC)c1OC`, the “activity change, negative = cytotoxicity” value is -4.51% (inactive).

As to `Nc1nc(N)c2nc(-c3ccccc3)c(N)nc2n1`, the “activity change, negative = cytotoxicity” value is -18.8% (inactive).

Take `COc1ccc(CN(CCN(C)C)c2ccccn2)cc1`: the “activity change, negative = cytotoxicity” value was -7.89% (inactive).

Another assay has as its target Pyruvate kinase PKM (Homo sapiens) (UniProt P14618). Put plainly: qHTS Assay for Activators of Human Muscle Pyruvate Kinase (AID 954; active means well fitted curve in the direction sought with a large enough effect, not every such curve was filed as active;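 further: 0% = uninhibited enzyme and -100% = no enzyme or full thiadiazolimine inhibition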). Particulars: purified human muscle pyruvate kinase, luciferase-coupled luminescence, 1 h; series mostly up to 57.5 µM; activity change, negative = inhibition: at the top concentration. Put shortly:
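Enzyme was run at intermediate activity so both inhibitors and activators could be detected. ATP formed from ADP and PEP by 0.1 nM human PKM2 during a 1 h room-temperature incubation was quantified by coupled luciferase luminescence.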
Regarding `CCCN(CCC)CCc1cccc2c1CC(=O)N2`, the “activity change, negative = inhibition” value was -18.1% (inactive).

Turning to `CCCC(C(=O)OCCN(CC)CC)(c1ccccc1)c1ccccc1`, the “activity change, negative = inhibition” value is -1.47% (inactive).

With `CC(C)NNC(=O)c1ccncc1`, the “activity change, negative = inhibition” value was 9.16% (inactive).

On to `CCn1cc(C(=O)O)c(=O)c2cc3c(cc21)OCO3`, for which the “activity change, negative = inhibition” value was -13% (inactive).

For `CCn1nc(C(=O)O)c(=O)c2cc3c(cc21)OCO3`, the “activity change, negative = inhibition” value was -21.9% (inactive).

Turning to `CNCCCN1c2ccccc2CCc2ccccc21`, the “activity change, negative = inhibition” value was -5.41% (inactive).

As for `C[C@H](CS)C(=O)N1CCC[C@H]1C(=O)O`, the “activity change, negative = inhibition” value is -22.1% (inactive).

As for `Nc1ncn([C@@H]2O[C@H](CO)[C@@H](O)[C@H]2O)c(=O)n1`, the “activity change, negative = inhibition” value is -13.7% (inactive).

`CN/C(=C\[N+](=O)[O-])NCCSCc1ccc(CN(C)C)o1`: the “activity change, negative = inhibition” value was -14.4% (inactive).

For the molecule `CC(C)[N+](C)(CCOC(=O)C1c2ccccc2Oc2ccccc21)C(C)C`, the “activity change, negative = inhibition” value is -21.9% (inactive).

Regarding `COc1ccc(CN(CCN(C)C)c2ccccn2)cc1`, the “activity change, negative = inhibition” value is 5.69% (inactive).

On to `CCN(CC)CCNC(=O)c1ccc(NC(C)=O)cc1`, for which the “activity change, negative = inhibition” value is 8.36% (inactive).

As for `CN(C)CCCN1c2ccccc2Sc2ccc(C(F)(F)F)cc21`, the “activity change, negative = inhibition” value was -1.28% (inactive).

As to `C#CCN(C)CCCOc1ccc(Cl)cc1Cl`, the “activity change, negative = inhibition” value is -14% (inactive).

System in another assay: not listed separately
The assay can be described thus: MultiTox-Fluor Cytotoxicity Assay - LYMP1-002 - Live Cells (AID 955). Further: on the % scale 0 is the no-effect control and ±100 the full control effect. Particulars: LYMP1-002 lymphoblastoid live-cell protease fluorescence viability; series mostly up to 46.1 µM; viability change, negative = cytotoxic: at the top concentration. Put shortly:
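Read-out is live-cell protease activity (cell-permeant GF-AFC substrate, fluorescence Ex/Em=405/510), where a decrease indicates acute toxicity. Human lymphoblastoid cells were treated 16 hours at 37 C in a concentration series, and AC50 values came from standard Hill modelling.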
As for `COc1cc(Cc2cnc(N)nc2N)cc(OC)c1OC`, the “viability change, negative = cytotoxic” value was 5.71% (inactive).

`Nc1nc(N)c2nc(-c3ccccc3)c(N)nc2n1`: the “viability change, negative = cytotoxic” value is 6.59% (inactive).

With `COc1ccc(CN(CCN(C)C)c2ccccn2)cc1`, the “viability change, negative = cytotoxic” value was 2.76% (inactive).

System in the next assay: not listed separately
The assay can be described thus: MultiTox-Fluor Cytotoxicity Assay - LYMP1-003 - Live Cells (AID 962).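 Further: 0% = DMSO only and full loss = 92 µM tetraoctylammonium bromide; cytotoxic hits lower the live-cell protease signal.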 As to conditions: LYMP1-003 lymphoblastoid cells, MultiTox-Fluor live-cell protease fluorescence; series mostly up to 92.2 µM; activity change, negative = fewer live cells: at the top concentration. Put shortly: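 qHTS, 1536-well; 2500 cells/well LYMP1-003; 5 hr 37 C settle; cpd 16 hr 37 C; MultiTox-Fluor reagent 60 min RT; live-cell protease fluor. 405/510; Hill-fit AC50; tetraoctylammonium bromide pos. ctrl.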
For `COc1cc(Cc2cnc(N)nc2N)cc(OC)c1OC`, the “activity change, negative = fewer live cells” value is -5.6% (inactive).

For `Nc1nc(N)c2nc(-c3ccccc3)c(N)nc2n1`, the “activity change, negative = fewer live cells” value is -2.17% (inactive).

For the molecule `COc1ccc(CN(CCN(C)C)c2ccccn2)cc1`, the “activity change, negative = fewer live cells” value is 1.88% (inactive).
